Experimental data from PubChem BioAssay (Tox21).
Results filed as inconclusive are left out. The source made the active and inactive calls. Unless noted, the call rests on the fitted dose curve; in most records, active means well fitted curve in the direction sought with a large enough effect in the repeat runs; inconclusive means weak or mixed curves; inactive means no such curve, though single readings can be large; an effect the other way counts as inactive or inconclusive.

Assays:
[1] = qHTS assay to identify small molecule agonists of the androgen receptor (AR) signaling pathway in the presence of an antagonist - cell viability counter screen (AID 1259379);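 further: MDA-kb2 human breast cancer cells carrying an MMTV luciferase reporter; series mostly up to about 92 µM; nearly all actives have a fitted effect of over 25% in size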
Procedure, shortened: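 A CellTiter-Fluor read-out measured viability of MDA-kb2 reporter cells (MMTV promoter with AR and GR response elements). Treatment: nilutamide 3.0uM final with compounds at 15 concentrations, 16 hr, 37C, 0% CO2.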

[2] = qHTS assay to identify small molecule agonists of the estrogen receptor beta (ER-beta) signaling pathway - cell viability counter screen (AID 1259380); further: nearly all actives have a fitted effect of over 30% in size; further: potency means the concentration at half of the fitted maximal effect
Procedure, shortened: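 Cells used were ER-beta-UAS-bla HEK293T in medium with 2% charcoal-stripped FBS. They were treated for 16 hr at 37C. Viability came from CellTiter-Glo luminescence.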

[3] = qHTS assay to identify small molecule antagonists of the estrogen receptor beta (ER-beta) signaling pathway - cell viability counter screen (AID 1259382); further: series mostly up to about 92 µM; nearly all actives have a fitted effect of over 55% in size
Procedure, shortened: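 Agonist-stimulated (1nM E2) ER-beta-UAS-bla HEK293T cells are incubated with library compounds for 16 hr at 37C. Cell viability is then assessed in the reporter-assay wells by adding CellTiter-Glo and reading luminescence after 30 min.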

[4] = qHTS assay to identify small molecule agonists or antagonists of the thyroid stimulating hormone receptor (TSHR) signaling pathway - wild type cell line counter screen (AID 1259384; calls by dose curve)
Procedure, shortened: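 Wild-type Hek293 cells, 800/well, 18 h at 37C, then compound with Ro20-1724 for 30 min RT. cAMP by HTRF (cAMP-d2/anti-cAMP cryptate), 1 h RT, fluorescence read. 15 concentrations, triplicates.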

[5] = target: Thyrotropin receptor (Homo sapiens) (UniProt P16473); assay: qHTS assay to identify small molecule antagonists of the thyroid stimulating hormone receptor (TSHR) signaling pathway (AID 1259385; calls by dose curve; further: nearly all actives have a fitted effect of over 20% in size)
Thyrotropin receptor (Homo sapiens), sequence (P16473 whole entry, looked up): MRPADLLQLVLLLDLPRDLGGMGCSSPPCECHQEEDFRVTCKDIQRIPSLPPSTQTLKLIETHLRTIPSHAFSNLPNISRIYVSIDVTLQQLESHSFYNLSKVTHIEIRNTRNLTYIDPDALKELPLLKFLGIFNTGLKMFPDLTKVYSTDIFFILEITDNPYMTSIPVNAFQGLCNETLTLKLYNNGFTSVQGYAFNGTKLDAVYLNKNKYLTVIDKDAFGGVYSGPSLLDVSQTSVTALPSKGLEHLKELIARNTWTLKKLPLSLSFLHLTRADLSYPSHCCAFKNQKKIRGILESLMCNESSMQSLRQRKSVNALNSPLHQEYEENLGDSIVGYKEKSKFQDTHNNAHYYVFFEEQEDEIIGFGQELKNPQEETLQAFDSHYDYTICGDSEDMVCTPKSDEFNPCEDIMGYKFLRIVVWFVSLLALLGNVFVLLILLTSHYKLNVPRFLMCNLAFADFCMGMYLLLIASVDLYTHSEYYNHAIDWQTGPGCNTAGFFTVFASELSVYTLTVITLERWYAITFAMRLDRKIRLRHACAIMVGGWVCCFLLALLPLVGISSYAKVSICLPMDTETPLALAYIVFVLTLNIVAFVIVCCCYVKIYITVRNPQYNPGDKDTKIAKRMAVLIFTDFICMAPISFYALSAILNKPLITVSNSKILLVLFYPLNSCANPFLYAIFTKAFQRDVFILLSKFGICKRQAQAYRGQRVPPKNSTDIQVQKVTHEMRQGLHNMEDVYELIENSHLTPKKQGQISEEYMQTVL
Procedure, shortened: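 TSHR-HEK293 cells (800/well) plated 18 h, then compounds with Ro20-1724 and TSH at 1.5 ng/mL final, 30 min at room temperature. cAMP quantified by HTRF (cAMP-d2/anti-cAMP-cryptate, 1 h); 15 concentrations in triplicate.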

[6] = qHTS assay to identify small molecule agonists of the estrogen receptor alpha (ER-alpha) signaling pathway in the presence of an antagonist - cell viability counter screen (AID 1259386);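 further: series mostly up to about 92 µM; cells exposed to compounds for 22 h at 37 °C before the viability read; nearly all actives have a fitted effect of over 30% in size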
Procedure, shortened: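 ICI-182,780 at 10.0nM final accompanies the compound titration (15 concentrations, 22hr, 37C) on VM7Luc4E2 cells. The CellTiter-Fluor fluorescence readout runs in the same wells as the luciferase assay.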

[7] = target: Estrogen receptor (Homo sapiens) (UniProt P03372); assay: qHTS assay to identify small molecule agonists of the estrogen receptor alpha (ER-alpha) signaling pathway in the presence of an antagonist (AID 1259383; calls by dose curve; further: top concentration of the series differs between compounds; nearly all actives have a fitted effect of over 15% in size)
Estrogen receptor (Homo sapiens), sequence (P03372 whole entry, looked up): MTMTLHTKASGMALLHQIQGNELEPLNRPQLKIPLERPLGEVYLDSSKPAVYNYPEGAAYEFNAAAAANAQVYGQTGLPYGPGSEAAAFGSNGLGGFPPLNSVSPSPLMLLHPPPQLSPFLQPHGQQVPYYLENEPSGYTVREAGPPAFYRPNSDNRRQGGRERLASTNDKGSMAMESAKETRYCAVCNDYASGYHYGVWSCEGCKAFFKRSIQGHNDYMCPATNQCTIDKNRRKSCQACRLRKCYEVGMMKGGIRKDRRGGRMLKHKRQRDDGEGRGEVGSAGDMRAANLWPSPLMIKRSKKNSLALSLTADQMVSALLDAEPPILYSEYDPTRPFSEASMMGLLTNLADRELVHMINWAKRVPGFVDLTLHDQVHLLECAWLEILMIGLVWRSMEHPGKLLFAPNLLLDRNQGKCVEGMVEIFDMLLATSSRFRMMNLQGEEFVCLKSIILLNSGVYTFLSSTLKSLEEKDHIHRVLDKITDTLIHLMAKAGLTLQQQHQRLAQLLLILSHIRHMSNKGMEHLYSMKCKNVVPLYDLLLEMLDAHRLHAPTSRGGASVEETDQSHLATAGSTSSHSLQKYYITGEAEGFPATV
Procedure, shortened: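 Using VM7Luc4E2 cells seeded 24hr before treatment, antagonist ICI-182,780 (10.0nM final) was added, followed by compounds at 15 concentrations. Plates incubated 22hr; ONE-Glo luminescence quantified reporter activity.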
On the % scale 0 is the no-effect control and ±100 the full control effect.

CN(C)CC[C@@H](c1ccc(Cl)cc1)c1ccccn1
inactive: Potency [1] | Potency [2] | outcome [3] | outcome [4] | Potency [5] | Potency [6]

C=C(C)C(=O)OCCOP(=O)(O)O
inactive: Potency [1] | Potency [2] | outcome [3] | Potency [7] | outcome [4] | Potency [5] | Potency [6]

C[C@]12CCC(=O)C=C1CC[C@@H]1[C@@H]2CC[C@@]2(C)[C@H]1CC[C@]2(O)C(=O)CO
inactive: Potency [1] | Potency [2] | outcome [3] | Potency [7] | outcome [4] | Potency [5] | Potency [6]

C1CCOC1
inactive: Potency [1] | Potency [2] | outcome [3] | outcome [4] | Potency [5] | Potency [6]

C=CCc1cc(OC)c(O)c(C(=O)NCCO)c1
inactive: Potency [1] | Potency [2] | outcome [3] | Potency [7] | outcome [4] | Potency [5] | Potency [6]

CCC/C=C/CO
inactive: Potency [1] | Potency [2] | outcome [3] | Potency [7] | outcome [4] | Potency [5] | Potency [6]

NC/C=C/C(=O)O
inactive: Potency [1] | Potency [2] | outcome [3] | outcome [4] | Potency [5] | Potency [6]

CCN(CC)CCNC(=O)COc1ccc(Cl)cc1
inactive: Potency [1] | Potency [2] | outcome [3] | Potency [7] | outcome [4] | Potency [5] | Potency [6]

CN1C(=O)CC(c2ccccc2)C1=O (stereo not drawn)
inactive: Potency [1] | Potency [2] | outcome [3] | Potency [5] | Potency [6]

OCc1ccccc1O
inactive: Potency [1] | Potency [2] | outcome [3] | Potency [5] | Potency [6]

CCCNC(C)(C)COC(=O)c1ccccc1
inactive: Potency [1] | Potency [2] | outcome [3] | Potency [7] | Potency [5] | Potency [6]

CCCOCCC
inactive: Potency [1] | Potency [2] | outcome [3] | Potency [7] | Potency [5] | Potency [6]

CN1[C@@H]2CC[C@H]1CC(OC(=O)c1c[nH]c3ccccc13)C2 (stereo partly drawn)
inactive: Potency [1] | Potency [2] | outcome [3] | outcome [4] | Potency [5] | Potency [6]

CCCCN1C[C@H](O)[C@@H](O)[C@H](O)[C@H]1CO
inactive: Potency [1] | Potency [2] | outcome [3] | Potency [7] | outcome [4] | Potency [5] | Potency [6]

CC(C)=CCCC(C)CCOC=O (stereo not drawn)
inactive: Potency [1] | Potency [2] | outcome [3] | outcome [4] | Potency [5] | Potency [6]

Nc1ccc2ccccc2c1S(=O)(=O)O
inactive: Potency [1] | Potency [2] | outcome [3] | Potency [5] | Potency [6]

CCCc1c2oc(C(=O)O)cc(=O)c2cc2c(=O)cc(C(=O)O)n(CC)c12
inactive: Potency [1] | Potency [2] | outcome [3] | Potency [7] | Potency [5] | Potency [6]

CC(=O)N[C@@H](CC(C)C)C(=O)O
inactive: Potency [1] | Potency [2] | outcome [3] | Potency [7] | Potency [6]

CCNCCO
inactive: Potency [1] | Potency [2] | outcome [3] | outcome [4] | Potency [5] | Potency [6]

Cc1ccc(C(C)C)cc1O
inactive: Potency [1] | Potency [2] | outcome [3] | outcome [4] | Potency [6]

CC(C)C1=CC2=CC[C@@H]3[C@](C)(CCC[C@@]3(C)C(=O)O)[C@H]2CC1
active: Potency [2] 30.6 µM
inactive: Potency [1] | outcome [3] | Potency [7] | Potency [6]

CCCNC(C)C(=O)Nc1c(C)csc1C(=O)OC (stereo not drawn)
inactive: Potency [1] | Potency [2] | outcome [3] | Potency [7] | Potency [5] | Potency [6]

CCCCCCC
inactive: Potency [1] | Potency [2] | outcome [3] | Potency [7] | outcome [4] | Potency [5] | Potency [6]

COC(=O)c1ccc2cc(C(=O)OC)ccc2c1
inactive: activity change, negative = cytotoxicity [1] 2.92% [at 19 µM] | activity change, negative = cytotoxicity [2] 0.723% [at 19 µM] | activity change, negative = cytotoxicity [3] -4.09% [at 19 µM] | activation [7] 0.0917% [at 19 µM] | cAMP activity change [4] 3.63% [at 18.9 µM] | activity change, negative = inhibition [5] -1.02% [at 19 µM] | activity change, negative = cytotoxicity [6] -3.99% [at 19 µM]

CC/C=C\CCOC(=O)CCCCC
inactive: Potency [1] | Potency [2] | outcome [3] | Potency [7] | outcome [4] | Potency [5] | Potency [6]

OCC(CBr)(CBr)CBr
inactive: Potency [1] | Potency [2] | outcome [3] | Potency [7] | outcome [4] | Potency [5] | Potency [6]

CS(=O)(=O)c1ccc([C@@H](O)[C@@H](CF)NC(=O)C(Cl)Cl)cc1
inactive: Potency [1] | Potency [2] | outcome [3] | Potency [7] | outcome [4] | Potency [5] | Potency [6]

C[C@]12C(=O)OC(=O)[C@H]1[C@H]1C=C[C@@H]2C1
inactive: Potency [1] | Potency [2] | outcome [3] | Potency [7] | Potency [6]

O=C(O)C(=O)Cc1c[nH]c2ccccc12
inactive: Potency [1] | Potency [2] | outcome [3] | Potency [7] | outcome [4] | Potency [5] | Potency [6]

O=C1CCCCC1C1CCCCC1 (stereo not drawn)
inactive: Potency [1] | Potency [2] | outcome [3] | Potency [7] | outcome [4] | Potency [5] | Potency [6]

OCCN1CCN(CCO)CC1
inactive: Potency [1] | Potency [2] | outcome [3] | outcome [4] | Potency [5] | Potency [6]

O=C(O)[C@@H](O)[C@H](O)[C@H](O)[C@@H](O)C(=O)O
inactive: Potency [1] | Potency [2] | outcome [3] | outcome [4] | Potency [5] | Potency [6]
